Columns and labels:
Assay in all cases: log2 ratio of Biotin-Ahx-Ub-VS probe labelling (fragment/DMSO); higher = less target engagement (more negative = stronger competition), active = hit call of the paper (q ≤ 0.05, log2 ratio ≤ -1)
Settings in all cases: compound concentration: 200 uM; treatment time: 3 h
USP19 = target: T1, USP19 (UniProt O94966)
T1 sequence (whole entry): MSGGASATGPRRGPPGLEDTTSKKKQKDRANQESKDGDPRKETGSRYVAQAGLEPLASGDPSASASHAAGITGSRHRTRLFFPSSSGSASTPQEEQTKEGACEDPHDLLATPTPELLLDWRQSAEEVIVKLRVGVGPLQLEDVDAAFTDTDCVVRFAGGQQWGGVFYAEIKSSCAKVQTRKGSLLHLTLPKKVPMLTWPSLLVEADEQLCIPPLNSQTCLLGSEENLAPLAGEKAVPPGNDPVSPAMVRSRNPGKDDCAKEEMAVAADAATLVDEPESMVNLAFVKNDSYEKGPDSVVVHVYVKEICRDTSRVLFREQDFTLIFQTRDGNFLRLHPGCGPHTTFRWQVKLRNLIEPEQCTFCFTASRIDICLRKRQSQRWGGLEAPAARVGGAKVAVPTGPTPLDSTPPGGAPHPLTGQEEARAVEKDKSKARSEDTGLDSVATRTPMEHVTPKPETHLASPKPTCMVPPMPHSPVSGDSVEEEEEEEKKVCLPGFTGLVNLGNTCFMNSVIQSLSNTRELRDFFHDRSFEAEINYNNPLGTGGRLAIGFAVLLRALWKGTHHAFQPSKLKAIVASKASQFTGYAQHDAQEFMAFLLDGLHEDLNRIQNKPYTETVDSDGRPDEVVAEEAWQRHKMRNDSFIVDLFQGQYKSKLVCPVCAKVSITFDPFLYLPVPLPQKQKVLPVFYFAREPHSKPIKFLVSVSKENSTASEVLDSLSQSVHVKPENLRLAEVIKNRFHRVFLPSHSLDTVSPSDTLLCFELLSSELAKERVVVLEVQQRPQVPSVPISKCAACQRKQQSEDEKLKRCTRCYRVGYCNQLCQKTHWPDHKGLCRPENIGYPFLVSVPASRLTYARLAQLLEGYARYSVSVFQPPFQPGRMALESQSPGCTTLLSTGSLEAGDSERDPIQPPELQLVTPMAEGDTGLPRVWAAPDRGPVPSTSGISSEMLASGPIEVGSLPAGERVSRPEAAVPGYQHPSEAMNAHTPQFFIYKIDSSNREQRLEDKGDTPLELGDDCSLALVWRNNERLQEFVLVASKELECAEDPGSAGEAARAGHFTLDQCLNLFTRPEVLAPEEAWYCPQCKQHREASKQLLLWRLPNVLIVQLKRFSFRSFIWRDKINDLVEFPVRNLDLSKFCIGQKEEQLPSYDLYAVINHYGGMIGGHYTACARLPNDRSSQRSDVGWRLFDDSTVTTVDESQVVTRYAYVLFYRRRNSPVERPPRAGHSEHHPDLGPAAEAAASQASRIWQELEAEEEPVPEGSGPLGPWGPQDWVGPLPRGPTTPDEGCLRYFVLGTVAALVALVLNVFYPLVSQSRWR
How it was run: (§1)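 HEK293T lysate in Tris/CHAPS/IGEPAL buffer with protease inhibitors (495 µg per sample) was given fragment at 200 µM or vehicle for 3 h, in triplicate. It then received Biotin-Ahx-Ub-VS at 0.5 µM final for 1 h. Labelled DUBs were NeutrAvidin-enriched, digested with LysC and trypsin, and run by diaPASEF LC-MS/MS. Values are average log2 fragment/vehicle ratios by unpaired t-test on global-median-normalised Spectronaut quantities of proteins with ≥2 unique peptides.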

USP24 = USP24 (UniProt Q9UPU5)
How it was run: as §1

USP25 = target: T2, USP25 (UniProt Q9UHP3)
T2 sequence (whole entry): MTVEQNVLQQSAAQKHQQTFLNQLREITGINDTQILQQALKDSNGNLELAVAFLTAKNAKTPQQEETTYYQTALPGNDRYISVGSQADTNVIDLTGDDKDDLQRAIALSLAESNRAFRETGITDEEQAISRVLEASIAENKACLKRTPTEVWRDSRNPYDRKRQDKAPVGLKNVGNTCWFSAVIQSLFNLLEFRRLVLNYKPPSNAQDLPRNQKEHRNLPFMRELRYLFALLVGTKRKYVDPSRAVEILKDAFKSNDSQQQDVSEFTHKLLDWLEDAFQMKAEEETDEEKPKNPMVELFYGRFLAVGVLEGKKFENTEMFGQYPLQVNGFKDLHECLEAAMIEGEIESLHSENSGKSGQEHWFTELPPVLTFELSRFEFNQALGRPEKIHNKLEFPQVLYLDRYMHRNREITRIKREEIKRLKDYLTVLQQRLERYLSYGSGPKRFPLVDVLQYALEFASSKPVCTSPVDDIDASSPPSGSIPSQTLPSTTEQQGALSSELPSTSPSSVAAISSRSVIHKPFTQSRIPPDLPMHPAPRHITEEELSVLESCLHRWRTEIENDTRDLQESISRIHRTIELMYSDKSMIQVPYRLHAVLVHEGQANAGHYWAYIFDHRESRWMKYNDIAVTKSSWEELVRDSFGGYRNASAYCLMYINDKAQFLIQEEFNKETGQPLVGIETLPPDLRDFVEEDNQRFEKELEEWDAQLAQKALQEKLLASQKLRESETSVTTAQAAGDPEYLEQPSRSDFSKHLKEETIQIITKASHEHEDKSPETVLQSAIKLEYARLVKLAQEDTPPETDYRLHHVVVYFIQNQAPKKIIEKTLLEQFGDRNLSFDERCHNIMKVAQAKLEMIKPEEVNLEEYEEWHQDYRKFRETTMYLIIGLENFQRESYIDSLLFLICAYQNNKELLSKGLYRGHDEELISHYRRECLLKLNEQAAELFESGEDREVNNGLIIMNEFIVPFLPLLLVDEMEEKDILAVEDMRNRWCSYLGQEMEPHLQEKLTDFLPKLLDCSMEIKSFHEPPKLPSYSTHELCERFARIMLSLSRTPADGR
How it was run: as §1

USP28 = target: T3, USP28 (UniProt Q96RU2)
T3 sequence (whole entry): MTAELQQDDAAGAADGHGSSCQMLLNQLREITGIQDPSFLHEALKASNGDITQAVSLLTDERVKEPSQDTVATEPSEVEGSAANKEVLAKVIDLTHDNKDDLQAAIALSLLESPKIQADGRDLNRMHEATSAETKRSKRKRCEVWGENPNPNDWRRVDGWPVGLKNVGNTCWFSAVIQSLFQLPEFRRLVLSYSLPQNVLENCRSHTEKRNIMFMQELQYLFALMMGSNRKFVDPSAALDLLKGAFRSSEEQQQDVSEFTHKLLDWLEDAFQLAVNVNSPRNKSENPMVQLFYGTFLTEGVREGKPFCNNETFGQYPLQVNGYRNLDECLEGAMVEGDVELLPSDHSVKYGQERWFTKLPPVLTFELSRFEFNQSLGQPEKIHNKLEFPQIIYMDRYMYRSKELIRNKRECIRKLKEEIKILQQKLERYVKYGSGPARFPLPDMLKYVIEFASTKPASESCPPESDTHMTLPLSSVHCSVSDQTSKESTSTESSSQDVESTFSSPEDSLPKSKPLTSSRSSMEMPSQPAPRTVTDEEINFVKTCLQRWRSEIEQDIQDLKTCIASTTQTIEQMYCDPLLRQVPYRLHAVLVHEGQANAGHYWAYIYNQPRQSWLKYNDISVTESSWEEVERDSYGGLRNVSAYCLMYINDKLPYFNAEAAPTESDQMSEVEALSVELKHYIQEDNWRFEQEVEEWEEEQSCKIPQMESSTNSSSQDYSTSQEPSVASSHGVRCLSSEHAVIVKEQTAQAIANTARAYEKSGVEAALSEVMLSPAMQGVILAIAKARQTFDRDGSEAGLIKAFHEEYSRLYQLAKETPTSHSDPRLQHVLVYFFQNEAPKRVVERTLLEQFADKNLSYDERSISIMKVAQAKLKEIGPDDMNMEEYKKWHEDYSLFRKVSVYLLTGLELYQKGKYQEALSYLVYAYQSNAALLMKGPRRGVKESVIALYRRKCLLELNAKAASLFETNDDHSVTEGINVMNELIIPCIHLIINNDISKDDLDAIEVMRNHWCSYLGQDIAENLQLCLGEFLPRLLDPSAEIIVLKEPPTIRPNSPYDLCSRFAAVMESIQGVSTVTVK
How it was run: as §1

Measured: log2 ratio of Biotin-Ahx-Ub-VS probe labelling

USP24, sequence (Q9UPU5 whole entry): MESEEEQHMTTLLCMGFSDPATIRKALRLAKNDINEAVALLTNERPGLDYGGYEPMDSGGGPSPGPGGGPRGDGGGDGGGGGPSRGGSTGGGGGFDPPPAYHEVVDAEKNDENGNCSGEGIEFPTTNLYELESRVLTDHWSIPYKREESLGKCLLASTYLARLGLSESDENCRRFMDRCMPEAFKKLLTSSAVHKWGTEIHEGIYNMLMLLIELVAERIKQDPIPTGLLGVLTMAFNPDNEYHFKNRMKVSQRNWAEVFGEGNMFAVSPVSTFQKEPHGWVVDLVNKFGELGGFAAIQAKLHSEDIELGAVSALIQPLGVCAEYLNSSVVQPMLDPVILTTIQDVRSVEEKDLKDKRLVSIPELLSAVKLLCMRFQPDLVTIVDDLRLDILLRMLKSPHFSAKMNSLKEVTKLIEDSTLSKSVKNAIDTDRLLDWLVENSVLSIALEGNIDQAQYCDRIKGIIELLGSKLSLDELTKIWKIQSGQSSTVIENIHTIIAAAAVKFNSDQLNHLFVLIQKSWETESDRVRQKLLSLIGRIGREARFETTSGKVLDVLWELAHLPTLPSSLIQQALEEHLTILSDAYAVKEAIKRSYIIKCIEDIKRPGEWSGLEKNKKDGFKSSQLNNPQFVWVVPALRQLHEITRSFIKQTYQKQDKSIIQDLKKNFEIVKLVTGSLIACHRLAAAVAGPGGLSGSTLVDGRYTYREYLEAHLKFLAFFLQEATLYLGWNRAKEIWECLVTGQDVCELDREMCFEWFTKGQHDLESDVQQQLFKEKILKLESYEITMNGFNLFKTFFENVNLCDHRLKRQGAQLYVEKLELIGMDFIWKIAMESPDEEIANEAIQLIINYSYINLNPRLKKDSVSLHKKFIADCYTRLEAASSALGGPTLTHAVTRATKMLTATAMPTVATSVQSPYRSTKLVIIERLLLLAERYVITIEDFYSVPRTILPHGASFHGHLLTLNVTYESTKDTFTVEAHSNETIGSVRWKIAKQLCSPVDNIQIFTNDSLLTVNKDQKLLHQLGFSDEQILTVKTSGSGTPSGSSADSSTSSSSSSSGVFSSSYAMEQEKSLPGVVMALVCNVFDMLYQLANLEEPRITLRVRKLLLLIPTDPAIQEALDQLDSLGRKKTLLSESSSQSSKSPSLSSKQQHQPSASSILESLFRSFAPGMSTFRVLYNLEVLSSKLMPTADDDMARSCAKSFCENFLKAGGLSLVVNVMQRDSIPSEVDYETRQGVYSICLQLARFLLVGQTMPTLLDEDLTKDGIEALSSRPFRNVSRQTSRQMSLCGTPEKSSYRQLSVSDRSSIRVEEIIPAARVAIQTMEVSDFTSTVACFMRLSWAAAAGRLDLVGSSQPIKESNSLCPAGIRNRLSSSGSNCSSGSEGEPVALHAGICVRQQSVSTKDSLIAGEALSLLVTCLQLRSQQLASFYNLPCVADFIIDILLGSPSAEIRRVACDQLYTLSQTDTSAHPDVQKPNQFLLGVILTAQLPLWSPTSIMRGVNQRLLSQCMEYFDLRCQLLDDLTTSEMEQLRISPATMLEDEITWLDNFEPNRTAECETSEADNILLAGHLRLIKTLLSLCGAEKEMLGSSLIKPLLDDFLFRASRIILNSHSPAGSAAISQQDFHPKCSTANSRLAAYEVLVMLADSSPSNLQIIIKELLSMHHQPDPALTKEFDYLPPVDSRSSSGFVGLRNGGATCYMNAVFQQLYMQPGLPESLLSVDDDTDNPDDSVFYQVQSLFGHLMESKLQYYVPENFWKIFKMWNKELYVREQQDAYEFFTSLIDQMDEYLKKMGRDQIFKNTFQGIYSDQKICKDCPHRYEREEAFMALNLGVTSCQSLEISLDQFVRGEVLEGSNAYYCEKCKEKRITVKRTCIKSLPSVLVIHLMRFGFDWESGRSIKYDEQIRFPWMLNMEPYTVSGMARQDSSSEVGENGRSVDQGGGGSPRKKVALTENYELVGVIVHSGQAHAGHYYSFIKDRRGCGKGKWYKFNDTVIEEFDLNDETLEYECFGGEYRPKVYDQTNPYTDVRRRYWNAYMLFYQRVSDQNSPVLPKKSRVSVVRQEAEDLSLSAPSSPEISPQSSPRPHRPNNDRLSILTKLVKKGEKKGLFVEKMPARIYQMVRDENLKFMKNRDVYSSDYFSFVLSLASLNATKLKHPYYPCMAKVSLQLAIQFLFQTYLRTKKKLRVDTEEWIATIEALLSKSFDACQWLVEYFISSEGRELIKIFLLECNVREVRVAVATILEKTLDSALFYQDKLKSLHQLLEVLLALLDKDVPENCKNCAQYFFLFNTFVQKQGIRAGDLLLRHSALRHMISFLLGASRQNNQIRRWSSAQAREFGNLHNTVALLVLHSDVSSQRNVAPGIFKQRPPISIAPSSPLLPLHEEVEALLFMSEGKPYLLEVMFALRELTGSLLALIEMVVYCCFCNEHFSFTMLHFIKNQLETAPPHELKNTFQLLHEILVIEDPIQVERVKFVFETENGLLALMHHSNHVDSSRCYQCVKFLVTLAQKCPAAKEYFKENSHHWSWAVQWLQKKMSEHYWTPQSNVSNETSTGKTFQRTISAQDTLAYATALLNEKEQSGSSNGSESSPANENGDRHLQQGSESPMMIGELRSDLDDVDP

CNC(=O)C1(NC(=O)CCl)CCCCC1
inactive: USP19 0.162 | USP24 0.0556 | USP25 -0.118 | USP28 -0.181

Source: the supplement of paper PMC11732987, “Enantioselective OTUD7B fragment discovery through chemoproteomics screening and high-throughput optimisation” (Communications Chemistry, 2025)
